Screening results from PubChem.
Sampled rows, rich in hits. Any-hit rate of the full collection: about 2.8%.
PAX8 reporter – inhibitors of PAX8-driven TPO luciferase reporter, primary screen, RMG-I cells, single concentration; SteadyGlo, 24 h; inhibition, % at 12.6 µM; 1.2% of 360,000 active; AID 652154, 2013;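 active = mean replicate inhibition at least 60% with every replicate also reaching 60%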;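 also: luciferase light reporting Pax8 driven TPO promoter activity; plate controls were median of neutral control wells for no effect and mitoxantrone controls for full effect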
Shn3 3UTR inh – reduction of Shn3 3'UTR firefly luciferase signal, primary screen, Schnurri-3 inhibitor project, cell-based, Clone20 osteoblasts, set 2; 0.52% of 360,000 active; AID 588674, 2011; inhibition, % at 12.5 µM; Clone20 osteoblast Shn3 3'UTR firefly luciferase, 24 h;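 active = mean inhibition of at least 75% with every replicate also reaching 75%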;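 also: 0% = median of neutral control wells and 100% = pilot-screen positive control compound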
NSD2 HMT inh – NSD2 histone methyltransferase inhibitors, primary screen, biochemical, AlphaScreen, single concentration, set 2; Histone-lysine N-methyltransferase NSD2 (Homo sapiens), O96028; NSD2 peptide methylation, 120 min; inhibition, % at 12.5 µM; 0.54% of 310,000 active; in the data active = inhibition above about 50%
Target sequence (O96028 whole entry, looked up): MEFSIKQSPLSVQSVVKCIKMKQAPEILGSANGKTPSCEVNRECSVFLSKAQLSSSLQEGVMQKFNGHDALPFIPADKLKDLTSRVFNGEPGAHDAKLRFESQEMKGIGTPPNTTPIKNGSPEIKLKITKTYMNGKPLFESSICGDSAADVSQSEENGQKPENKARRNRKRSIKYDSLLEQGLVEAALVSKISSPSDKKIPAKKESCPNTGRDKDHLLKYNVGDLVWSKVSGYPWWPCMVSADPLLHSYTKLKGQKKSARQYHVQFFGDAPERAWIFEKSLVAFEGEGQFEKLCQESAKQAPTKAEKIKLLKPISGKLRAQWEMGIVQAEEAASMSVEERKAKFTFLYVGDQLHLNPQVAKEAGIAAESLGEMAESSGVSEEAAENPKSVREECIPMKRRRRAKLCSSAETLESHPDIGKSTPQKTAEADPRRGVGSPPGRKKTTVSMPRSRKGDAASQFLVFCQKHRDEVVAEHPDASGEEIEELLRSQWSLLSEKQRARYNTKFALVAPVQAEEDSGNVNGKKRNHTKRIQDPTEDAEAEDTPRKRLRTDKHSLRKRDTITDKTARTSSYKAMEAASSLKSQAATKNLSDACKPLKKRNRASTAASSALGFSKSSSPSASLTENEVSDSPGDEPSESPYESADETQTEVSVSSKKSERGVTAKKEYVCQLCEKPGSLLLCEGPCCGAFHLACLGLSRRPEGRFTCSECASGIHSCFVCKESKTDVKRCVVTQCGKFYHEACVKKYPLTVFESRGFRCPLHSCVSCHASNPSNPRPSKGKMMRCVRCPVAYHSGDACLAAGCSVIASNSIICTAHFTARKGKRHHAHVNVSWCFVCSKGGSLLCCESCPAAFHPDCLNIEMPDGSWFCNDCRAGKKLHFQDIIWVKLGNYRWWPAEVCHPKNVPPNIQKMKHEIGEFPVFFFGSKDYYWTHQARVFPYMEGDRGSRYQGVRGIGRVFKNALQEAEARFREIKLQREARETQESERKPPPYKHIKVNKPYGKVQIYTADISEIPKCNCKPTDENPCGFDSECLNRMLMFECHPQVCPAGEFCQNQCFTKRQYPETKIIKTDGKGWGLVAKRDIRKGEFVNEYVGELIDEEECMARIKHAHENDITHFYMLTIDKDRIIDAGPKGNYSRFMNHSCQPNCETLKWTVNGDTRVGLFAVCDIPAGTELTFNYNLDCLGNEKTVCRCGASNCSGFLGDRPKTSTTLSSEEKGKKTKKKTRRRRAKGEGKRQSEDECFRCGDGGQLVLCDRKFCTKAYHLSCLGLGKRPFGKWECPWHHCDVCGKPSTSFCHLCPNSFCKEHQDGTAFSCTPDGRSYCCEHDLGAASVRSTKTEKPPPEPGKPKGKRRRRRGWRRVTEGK
Env fusion inh – inhibitors of HIV-1 Env-driven cell-cell fusion, primary screen, HeLa-JRFL effector, CEM21 target cells, luciferase | inhibition, % at 12.3 µM | 1.1% of 360,000 active | AID 651610, 2012;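 active = mean replicate inhibition score of at least 50 and every replicate individually at or above 50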;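 also: 0% = plate neutral controls and 100% = maraviroc near 300 nM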
Glyco luc inh – increase of ERlucT glycosylation luciferase signal, primary screen, N-linked glycosylation inhibitor project, D54 ERlucT cells, luminescence, set 2; D54 ERlucT glycosylation luciferase reporter, 24 h; percent of 100 nM tunicamycin response; AID 588692, 2011; reporter increase, % at 12.5 µM; 0.23% of 360,000 active;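 active = mean luciferase reporter signal, scaled so untreated is 0 and the glycosylation-blocking control 100, at or above a set limit in every replicate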;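 also: luciferase carries N-glycosylation sites so blocking glycosylation raises the light; 0% = median of neutral control wells and 100% = median of 100 nM tunicamycin wells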
LMP1 NFkB inh – EBV LMP1-driven NF-kappaB luciferase reporter inhibitors, primary screen, cell-based, luminescence, single point | LMP1-induced NF-kappaB luciferase reporter cells | inhibition, % at 12.5 µM | 0.69% of 350,000 active | AID 504558, 2011; in the data active = inhibition above about 41%;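 also: 0% = neutral control wells and 100% = reference inhibitor control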
The depositor's hits bear a star; ! = a repeat was not active; [ ] = another dose, or the depositor's remark.

`CC1(C)Nc2ccccc2C(=O)N1c1ccc(Br)cc1` gave PAX8 reporter -92, Shn3 3UTR inh -80, NSD2 HMT inh -3, Env fusion inh -417, Glyco luc inh -12 and LMP1 NFkB inh -30.
O=C(C[C@@H]1CC[C@H](NC(=O)Nc2ccccc2F)[C@@H](CO)O1)NCc1ccc(Cl)cc1 was read as PAX8 reporter -20 and Env fusion inh 21[16.7 µM].
`CCCC#Cc1ccc2c(c1)O[C@@H](CN(C)C(=O)C1CCCCC1)[C@H](C)CN([C@H](C)CO)S2(=O)=O` gave Env fusion inh 62*[16.7 µM].
`CCOC(=O)c1cnc(-n2nc(C)cc2C)nc1NC` gave Shn3 3UTR inh -31, NSD2 HMT inh -2, Env fusion inh -49, Glyco luc inh 4 and LMP1 NFkB inh -6.
Screening COc1cccc(NC2c3ccccc3C(=O)N2Cc2ccccc2Cl)c1 (stereo not drawn) returned PAX8 reporter 2, Shn3 3UTR inh -22, NSD2 HMT inh -1, Env fusion inh 36, Glyco luc inh -2 and LMP1 NFkB inh -10.
`C=C(C)c1cccc(C(C)(C)NC(=O)N2CCN(c3ccccc3)CC2)c1` gave PAX8 reporter -4, Shn3 3UTR inh 19, NSD2 HMT inh -1, Env fusion inh 4, Glyco luc inh -1 and LMP1 NFkB inh -9.
Screening COc1ccc(OC)c2nc3c(C(=O)NCCN(C)C)cccc3nc12 returned Shn3 3UTR inh 41, NSD2 HMT inh 6, Env fusion inh 27, Glyco luc inh 91* and LMP1 NFkB inh -2.
O=C(C[C@@H]1CC[C@H](NC(=O)c2ccc(F)cc2)[C@H](CO)O1)NCCc1ccccc1 was read as PAX8 reporter -1 and Env fusion inh 14[16.7 µM].
Cc1ccc(S(=O)(=O)/N=C2\C=C(NS(=O)(=O)c3ccccc3)C(=O)c3ccccc32)c(C)c1 was read as PAX8 reporter 14, Shn3 3UTR inh 3, NSD2 HMT inh 5, Env fusion inh 49, Glyco luc inh 3 and LMP1 NFkB inh -4.
For CC(=O)Nc1ccc(C=NNc2nnc(NN=Cc3ccc(NC(C)=O)cc3)c3ccccc23)cc1 the results were PAX8 reporter -13, Shn3 3UTR inh 8, NSD2 HMT inh -2, Env fusion inh 15, Glyco luc inh -16 and LMP1 NFkB inh 45*.
`COc1ccc(C(=O)c2cnc3ccccc3c2-c2ccccc2)cc1` gave Shn3 3UTR inh 22, NSD2 HMT inh 0, Env fusion inh 91*, Glyco luc inh -8 and LMP1 NFkB inh 9.
`C[C@H](CO)N1C[C@H](C)[C@H](CN(C)Cc2ccc(C(=O)Nc3ccccc3N)cc2)Oc2ccc(NS(=O)(=O)c3ccccc3)cc2C1=O` gave PAX8 reporter 28 and Env fusion inh 9[16.7 µM].
`O=C(NC1CC1)c1ccc2c(c1)C1C3CCC(C3)C1C(c1ccccc1)N2` (stereo not drawn) gave PAX8 reporter 115*, Shn3 3UTR inh 24, NSD2 HMT inh -4, Glyco luc inh -6 and LMP1 NFkB inh 10.
CCCC#Cc1ccc2c(c1)O[C@H](CN(C)Cc1ccccc1)[C@@H](C)CN([C@H](C)CO)S2(=O)=O was read as PAX8 reporter 80* and Env fusion inh 14[16.7 µM].
COc1cc2c(cc1OC)-c1cc(Nc3ccc4c(c3)OCCO4)nc(=O)n1CC2 was read as Shn3 3UTR inh 21, NSD2 HMT inh 2, Glyco luc inh -6 and LMP1 NFkB inh 51*.
`O=C(c1ccc(CNS(=O)(=O)c2ccccc2)cc1)N1CCN(Cc2ccccc2)CC1` gave Shn3 3UTR inh 8, NSD2 HMT inh 0, Env fusion inh 79*, Glyco luc inh -6 and LMP1 NFkB inh 24.
`O=C1N(c2ccccc2)C[C@@H]2C[C@@H](c3cccs3)N3CCC[C@@]123` gave PAX8 reporter 75*, Shn3 3UTR inh 48, NSD2 HMT inh 19, Env fusion inh -4, Glyco luc inh 5 and LMP1 NFkB inh 0.
Screening CC(=O)Nc1ccc(S(=O)(=O)N2CCC(C(=O)NCc3ccco3)CC2)cc1 returned PAX8 reporter 1, Shn3 3UTR inh -3, NSD2 HMT inh -3, Env fusion inh -25, Glyco luc inh -2 and LMP1 NFkB inh 1.
CCn1c(COc2ccc(C)cc2)nnc1SCC(=O)Nc1cc(OC)ccc1OC was read as Shn3 3UTR inh 20, NSD2 HMT inh 1, Env fusion inh 58*, Glyco luc inh -2 and LMP1 NFkB inh 2.
`COC(=O)c1ccc(CN2CC(=O)N3[C@@H](CO)[C@H](c4ccc(Br)cc4)[C@@H]3C2)cc1` gave PAX8 reporter 3.
